High-throughput results (PubChem BioAssay)
Shown are actives, neighbours in structure and some others; about 5.4% of the full set was active somewhere.
FMDV antiviral = blocks foot and mouth disease virus. FMDV antiviral cell-based qHTS. Potency, µM (titrated, usually from 57.9 µM), usual class: inhibitors. 1.2% of 410,000 active. AID 1159524; calls by dose curve; tested in HEK293T cells; further: read-out not given here; nearly all actives have a fitted effect of over 45% in size
LASV entry inh = inhibitors of Lassa virus binding or cell entry; Potency, µM (titrated, usually from 37.9 µM), most hits filed as inhibitors; AID 540256; 1.2% of 300,000 active; Lassa virus pseudotype entry inhibition, cell reporter; calls by dose curve; tested in HEK293 cells; further: nearly all actives have a fitted effect of over 50% in size
Vaccinia Venus = vaccinia inhibition (Venus reporter); Vaccinia virus Venus reporter expression, fluorescence; Potency, µM (titrated, usually from 36.5 µM), hits mostly inhibitors; 0.46% of 330,000 active; AID 720580; calls by dose curve; tested in A549 cells; further: nearly all actives have a fitted effect of over 30% in size
MARV entry inh = inhibitors of Marburg virus binding or cell entry; Potency, µM (titrated, usually from 37.8 µM), usual class: inhibitors; 1.8% of 300,000 active; Marburg virus pseudotyped entry inhibition, cell reporter; calls by dose curve; tested in HEK293 cells
Sm TGR block = blocks Schistosoma mansoni thioredoxin glutathione reductase. AID 485364. Q962Y6. Potency, µM (titrated, usually from 114 µM), hits mostly inhibitors. 3% of 360,000 active. purified TGR, DTNB reduction, TNB absorbance 405 nm; active means well fitted inhibition curve with a large enough effect; inconclusive means small, poorly fitted or top-dose-only effect; inactive means no such curve, though single readings can be large or run the other way; further: nearly all actives have a fitted effect of over 60% in size
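First, TGR (20 nM dispensed) and NADPH were mixed with compound. Second, a 15 min room-temperature incubation followed. Third, further NADPH and then DTNB were added to start the reaction. Finally, TNB absorbance was monitored kinetically.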
Vaccinia mCherry = inhibitors of vaccinia virus infection (mCherry reporter signal). Vaccinia virus mCherry reporter infection, fluorescence. 0.63% of 310,000 active. Potency, µM (top dose mostly 36.5 µM), hits mostly inhibitors; calls by dose curve; tested in A549 cells; further: nearly all actives have a fitted effect of over 35% in size
Numbers stand for hits; . = inactive; ? = inconclusive; / = no result given; ! = not active in a repeat; [ ] = remark or other dose.

SMILES	FMDV antiviral	LASV entry inh	Vaccinia Venus	MARV entry inh	Sm TGR block	Vaccinia mCherry
COc1cc(SC)ccc1C(=O)Nc1ccc2c(c1)OCCO2	.	11.6µM	.	?	.	.
COc1cccc(-n2nc(C#N)c(Cl)cc2=O)c1	11µM	?	18µM	?	2.5µM	?
O=C1OC(c2ccc(Br)cc2)=N/C1=C\c1ccco1	.	.	.	.	.	.
Cc1cn(C)c(CC(=O)Nc2cccc(C#N)c2)c1C(=O)O	.	.	.	/	.	.
CCN(CC)CCNc1ccnc2cc(Cl)ccc12	.	.	/	2.9µM	.	/
CCn1c(=N)n(CC(O)COc2cccc(C)c2)c2ccccc21 (configuration not stated)	?	.	/	?	.	/
O=C1CN(C(=O)COc2ccc(Cl)c(Cl)c2)c2ccccc2N1	.	.	.	.	.	.
C[C@@H]1C[C@@H]2OC(=O)[C@]3(C)[C@H]2[C@@H](OC3(C)O)[C@]2(C)C(=O)C=C[C@H]12 (some centres not stated)	.	/	?	/	?	.
CC1(C)CC(=O)c2cc(-c3nc(-c4ccccc4)cs3)c(=O)[nH]c2C1	.	.	.	?	.	.
CCn1cc2nc(SCc3cc(C)ccc3C)n(Cc3ccc(Cl)cc3)c(=O)c2n1	?	.	.	/	.	.
CCN(CC)c1ccc2cc(NC(=O)CCC(=O)O)c(=O)oc2c1	/	?	.	1.8µM	.	.
CC(NC(=O)Cn1ccc2cc(S(=O)(=O)N3CCCCCC3)ccc21)c1ccccc1 (configuration not stated)	.	.	.	/	.	.
CCOC(=O)Cc1csc(SCC(=O)c2c(N)n(CC(C)C)c(=O)n(C)c2=O)n1	11.2µM	?	/	?	.	/
O=C(CSc1oc(-c2ccc(F)cc2)nc1S(=O)(=O)c1ccc(Cl)cc1)c1ccccc1	.	?	.	?	.	.
O=C(c1ccc(Cl)cc1)c1c[nH]c(C(=O)NNc2cccc(Cl)n2)c1	.	?	11µM	?	.	?
COc1ccc(-n2c(Cc3cccn3C)nnc2SCC(=O)NCc2ccco2)cc1	.	.	.	.	56.2µM	.
Cc1ccc(S(=O)(=O)N2CCC(=O)N(C(COCc3ccc(C(F)(F)F)cc3)C(C)C)CC2)cc1 (configuration not stated)	?	13µM	?	?	.	.
COC(=O)[C@]1(C)CC[C@@]2(C)CC[C@@]3(C)C4=CCc5c(cc(O)c(O)c5C)[C@]4(C)CC[C@@]3(C)C2C1 (some centres not stated)	20µM	/	.	/	/	.
COC(=O)CCC(=O)OC1(C)C(=O)C2=COC(c3ccc(OC)cc3)=CC2=C(Br)C1=O (configuration not stated)	.	/	.	.	7.94µM	.
O=C1NCC(COCc2ccco2)O1 (configuration not stated)	/	.	.	?	45µM	.
CC(C)c1ccc(CN2CCN(C(=O)CCl)CC2)cc1	18µM	?	/	?	?	/
COc1ccc(S(=O)(=O)N2N=C(c3cccc(NS(C)(=O)=O)c3)CC2c2ccco2)cc1 (configuration not stated)	.	/	/	/	22.4µM	/
O=C(CCc1nnc2n(Cc3ccc(Cl)cc3)c(=O)c3ccccc3n12)NCCCN1CCOCC1	.	/	/	/	.	/
CC(=O)c1cccc(NC(=S)NC(=O)c2ccc(C)cc2)c1	.	?	.	.	/	.
Cc1ccc(OCC(=O)OC2=C(C(=O)c3ccccc3)N(C)S(=O)(=O)c3ccccc32)cc1	.	.	.	.	31.6µM	.
SMILES	FMDV antiviral	LASV entry inh	Vaccinia Venus	MARV entry inh	Sm TGR block	Vaccinia mCherry
CCc1cccc(CC)c1NC(=O)c1cc(S(=O)(=O)N2CCc3ccccc32)cn1C	.	.	.	/	.	.
COc1ccccc1/C=C/C(=O)NNC(=O)c1cc(C)oc1C	.	?	.	?	.	.
Cc1cccc(Nc2nc(N)c([N+](=O)[O-])c(N3CC(C)CC(C)C3)n2)c1 (configuration not stated)	22µM	?	?	?	.	20µM
O=C(COC(=O)c1cc(S(=O)(=O)N2CCc3ccccc3C2)ccc1Cl)NCc1ccco1	.	?	.	.	17.8µM	.
COc1cccc(-c2nc(-c3ccccc3)no2)c1	.	14.1µM	.	?	.	.
C=CCc1ccc(O)c(-c2cc(CC=C)ccc2O)c1	.	/	.	/	56µM	.
OC[C@H]1O[C@H](C#Cc2ccccc2)C=C[C@@H]1O	/	?	/	.	/	/
CC1CCCC(NC(=S)Nc2ccc(SC(F)F)cc2)C1C (configuration not stated)	.	?	11.2µM	?	.	?
Cc1ccc(-c2cn3c(n2)sc2cc(C(=O)NC4CCCCC4)ccc23)cc1	.	.	?	/	.	?
O=C(Nc1ccccc1)Nc1ncc(C(F)(F)F)cc1Cl	.	/	.	/	/	.
COc1ccc(C(=O)NC(=S)NCc2ccccc2)cc1	.	.	.	.	5.01µM	.
COc1cc(C(Nc2ccccn2)c2ccc3ccc(C)nc3c2O)cc(OC)c1O (configuration not stated)	35.5µM	?	?	?	0.355µM	12.6µM
COc1ccc(/C=C/C(=O)Nc2ccc(OC)nc2)cc1	.	.	.	.	.	?
CCc1nc2nc(C)cc(Nc3ccc(Br)cc3F)n2n1	.	.	.	?	.	?
CCOC(=O)N1CCC(NC(=O)c2cc(COc3ccc(F)cc3Cl)on2)CC1	.	.	.	.	.	.
CC(C)CC(C(=O)Nc1cccc(O)c1)N1C(=O)c2ccccc2C1=O (configuration not stated)	.	/	/	/	.	/
COc1ccc(OC)c(C(c2nnnn2CCc2ccccc2)N2CCN(c3ccccc3)CC2)c1 (configuration not stated)	.	10µM	.	?	.	.
N#Cc1c(NC(=O)CSc2ncnc3c2cnn3-c2ccccc2Cl)sc2c1CCCC2	.	?	.	?	.	.
C/C(=N\NC(=O)c1cc(C)nc2ccccc12)c1ccccn1	.	/	/	/	.	/
CN(C)c1ccc(/C=C/c2ncnc3ccccc23)cc1	/	/	.	/	/	.
O=C(Nc1ccccc1C(=O)OCc1cc(=O)n2nc(C3CC3)sc2n1)c1cccc(Cl)c1	.	.	.	/	.	.
O=c1cc(-c2ccc(O)c(O)c2)oc2ccc3ccccc3c12	6.31µM	?	.	?	.	.
CCOC(=O)N1CCN(C(=O)c2cc(S(=O)(=O)N3CCc4ccccc43)ccc2OC)CC1	.	1.78µM	.	.	.	.
CC1(OC(=O)C2CCCC2)C(=O)C=C2C=C(c3ccsc3)OC=C2C1=O (configuration not stated)	.	/	.	.	45µM	.
Cc1ccccc1-c1nc(CS(=O)(=O)CC(=O)N2CCCCC2)c(C)o1	.	?	.	?	22µM	?
